Measured values taken from PubChem BioAssay AID485270 (The Scripps Research Institute Molecular Screening Center, 2010).
In all, about 330,000 compounds went through this assay and about 5,800 (1.8%) were called active. For the sample, actives were picked, then their nearest neighbours and some compounds at random. Values without a mark were called inactive. Rule as the data show it: active = inhibition mostly above about 38% (no sharp cut-off); inactive = mostly below about 40%.

What follows are compounds tested against Orexin/Hypocretin receptor type 1 (Homo sapiens) (UniProt O43613) (assay: blocks the human orexin 1 receptor (AID 485270;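 also: 0% = agonist challenge alone and 100% = reference antagonist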)). Conditions: OX1R-expressing cells, FRET antagonist read-out; at 6.6 µM; hits give high values.
Orexin/Hypocretin receptor type 1 (Homo sapiens), sequence (O43613 whole entry, looked up): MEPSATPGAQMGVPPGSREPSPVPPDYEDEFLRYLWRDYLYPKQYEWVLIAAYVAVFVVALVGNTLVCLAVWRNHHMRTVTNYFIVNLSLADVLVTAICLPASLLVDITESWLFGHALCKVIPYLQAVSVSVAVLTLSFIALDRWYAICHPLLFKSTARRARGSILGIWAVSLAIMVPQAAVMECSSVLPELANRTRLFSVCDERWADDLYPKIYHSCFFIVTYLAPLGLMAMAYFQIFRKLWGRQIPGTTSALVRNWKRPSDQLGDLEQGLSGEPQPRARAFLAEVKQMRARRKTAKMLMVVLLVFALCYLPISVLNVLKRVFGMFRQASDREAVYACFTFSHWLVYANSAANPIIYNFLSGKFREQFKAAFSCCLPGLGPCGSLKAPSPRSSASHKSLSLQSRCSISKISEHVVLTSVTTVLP

Structure (SMILES) | inhibition
O=C(COC(=O)c1ccc(Br)o1)NC12CC3CC(CC(C3)C1)C2 | 1.86%
CC(C)c1nnc(NC(=O)C2CCCN2S(=O)(=O)c2ccc(Cl)cc2)s1 (stereo unspecified) | 39.3%
COc1ccc(N2CC(C(=O)NCCN3C(=O)S/C(=C\c4cccnc4)C3=O)CC2=O)c(OC)c1 (stereo unspecified) | 153% (active)
O=C(O)C1CCN(c2ccc([N+](=O)[O-])cc2[N+](=O)[O-])CC1 | 40.7% (active)
Cc1ccc(S(=O)(=O)N2CCCC(C(=O)N3CCN(C)CC3)C2)cc1 (stereo unspecified) | 16.7%
CCNC(=O)CSc1nc(-c2ccccc2)cs1 | 16.1%
Cc1cccc(NC(=O)Nc2cccc(Oc3c(F)c(F)c(F)c(F)c3F)c2)c1 | 45.9% (active)
COc1ccccc1N1CCN(S(=O)(=O)c2ccc(Cl)cc2)CC1 | 4.56%
CCN([C@H](CO)C(C)C)S(=O)(=O)c1ccccc1Br | 8.87%
CC(OC(=O)c1c(F)cccc1F)C(=O)NCCC1=CCCCC1 (stereo unspecified) | 6.17%
Cc1noc(C)c1S(=O)(=O)N(CC(=O)NCc1ccc(Cl)cc1)c1ccc2c(c1)OCO2 | 80.7% (active)
CC(C)(C)c1cnnn1-c1ccc([N+](=O)[O-])cc1 | 29.6%
Cc1ccc(C(=O)N2CCN(C(=O)N3CCOCC3)CC2)cc1 | 5.22%
CC(C)(C)c1cc[n+](-c2[nH]c(=O)sc2/C=N/N=C(\[O-])c2ccccc2)cc1 | 59.4% (active)
CNc1ccc(NC(C)=O)cc1[N+](=O)[O-] | 59.9% (active)
CC1CCN(c2oc(-c3ccccc3F)nc2C#N)CC1 | 9.88%
Cc1ccc(NC(=O)C2CCC(C(C)(C)C)CC2)cc1S(=O)(=O)N1CCOCC1 (stereo unspecified) | 13.3%
COc1ccc(-c2cc(C(=O)N(C)Cc3ccc(OC)c(OC)c3OC)c3ccccc3n2)cc1OC | 39.4%
CN(C(=O)CSc1nnc(-c2c[nH]c3ccccc23)o1)C1CCS(=O)(=O)C1 (stereo unspecified) | 16.6%
O=C(N/N=C/c1cc(Br)c(O)c([N+](=O)[O-])c1)C(O)(c1ccccc1)c1ccccc1 | 28.3%
Cc1cc(C(=O)Nc2nnc(C3CC3)s2)c(C)s1 | 7.15%
Cc1cccc(NC(=O)c2ccc3nsnc3c2)c1C | 34.9%

Structure (SMILES) | inhibition
O=C(COC(=O)c1ccco1)Nc1ccc(Cl)cn1 | 1.22%
Cc1cc(C(=O)O)ccc1[N+](=O)[O-] | 1.62%
CCOc1ccc(Br)cc1S(=O)(=O)Nc1ccc(S(=O)(=O)Nc2cc(C)on2)cc1 | -0.05%
COCC(C)n1c(SCC(=O)NC2CCCCC2C)nc2ccccc2c1=O (stereo unspecified) | 39.7% (active)
Cc1ccsc1C(=O)NNC(=O)COc1ccc(Br)cc1 | 3.22%
N#Cc1cc([N+](=O)[O-])ccc1NC(=O)COC(=O)c1cnccn1 | 30.6%
CN(CC(=O)Nc1ccc(C(N)=O)cc1)S(=O)(=O)c1ccc2c(c1)OCCO2 | 6.44%
COc1cccc(CC2(CO)CCCN(CC3=Cc4cc(OC)ccc4OC3)C2)c1 (stereo unspecified) | 25.7%
CC(=O)N1c2ccccc2N(Cc2ccc([N+](=O)[O-])cc2)C(=O)C1(C)C | 15.5%
CC(=O)O[C@H]1c2ccccc2-c2ccccc2[C@@H]1OC(C)=O | 1.8%
O=C(CN1C(=O)NC2(CCCCCC2)C1=O)NCc1ccc(F)cc1 | 6.28%
CCC(C(=O)NCc1ccc(OC)cc1)n1nc(C)n2c(cc3occc32)c1=O (stereo unspecified) | 9.82%
COc1ccc(CN2C(CC(=O)Nc3cccnc3)c3ccc(C(F)(F)F)cc3S2(=O)=O)cc1 (stereo unspecified) | 12.3%
COc1ccc(S(=O)(=O)N2CCOCC2)cc1NC(=O)CSc1nnc(NC2CC2)s1 | 5.24%
Cc1cc(C)nc(NC(=O)Nc2ccccc2C(F)(F)F)n1 | 19.6%
O=C(NNC(=O)C1CCCC1)c1ccc(F)cc1 | 7.91%
Cc1cnc(NC(=O)c2ccccn2)s1 | 14.3%
COc1cccc(NC(=O)C2c3cc(OC)c(OC)cc3C(=O)N(C)C2c2cccnc2)c1 (stereo unspecified) | 10.3%
CC(OC(=O)c1cc2ccccc2[nH]1)C(=O)N(C)c1ccccc1 (stereo unspecified) | 5.48%
O=C(N/N=C/c1c(Cl)[nH]c2ccccc12)c1sc2ccccc2c1Cl | 100% (active)
Cc1ccc(C(=O)OCc2nc(N)nc(Nc3ccccc3C)n2)cc1 | -2.57%
COc1ccc(C(=O)NCc2ccccc2C)cc1S(=O)(=O)NC1CCCC1 | 8.7%

Structure (SMILES) | inhibition
O=C1C=CN2CCCC2CC1 (stereo unspecified) | 13.3%
O=C(COC(=O)/C=C/c1ccc(Br)o1)Nc1cccc(S(=O)(=O)N2CCOCC2)c1 | 4.21%
O=c1c2cc([N+](=O)[O-])ccc2nc2n1CCC2 | 59.2% (active)
CN(C(=O)c1cccc(NC(=O)Cc2cccc([N+](=O)[O-])c2)c1)C1CCCCC1 | 10.1%
CCOC(=O)C/C(C)=N\Nc1ccc([N+](=O)[O-])cc1[N+](=O)[O-] | 55.3% (active)
COc1cc(C(=O)Nc2oc(-c3ccccc3)c(-c3ccccc3)c2C#N)cc(OC)c1OC | 24.6%
COc1cc(OC)cc(C(=O)N[C@H](C(=O)NNC(=O)c2ccc(Br)cc2)C(C)C)c1 | 6.01%
O=C(Nc1cc(S(=O)(=O)N2CCCCC2)ccc1Cl)C1COc2ccccc2O1 (stereo unspecified) | 2.12%
Cc1oc2cc([N+](=O)[O-])c(O)c([N+](=O)[O-])c2c1C(=O)c1ccc(Br)cc1 | 67.5% (active)
O=C(Nc1ccccc1Cl)/C(Cl)=C(\Cl)S(=O)c1ccccc1 (stereo unspecified) | 87.9% (active)
COc1ccccc1N1CCN(C(=O)c2cc3c(-c4ccc(Cl)cc4)nn(C)c3s2)CC1 | 2.56%
CC1O[C@@H](OC2C(O)C(C)O[C@H](OC(=O)[C@]34CCC(C)(C)C[C@H]3C3=CCC5[C@@]6(C)CC(O)C(O[C@@H]7OC(CO)C(O)[C@@H](O)[C@@H]7O)[C@@](C)(C(=O)O)C6CC[C@@]5(C)[C@]3(CO)CC4)C2O[C@H]2OC(C)[C@@H](O[C@@H]3OCC(O[C@@H]4OC(CO)C(O)[C@H](O)C4O)[C@@H](O)[C@@H]3O)[C@H](O)C2O)C(O)C(O)C1O (stereo partly specified) | 10.6%
Cc1cccc(NC(=O)CSc2nc3[nH]ncc3c(=O)[nH]2)c1 | 10.4%
C[C@H](CO)N1C[C@H](C)[C@@H](CN(C)S(=O)(=O)c2ccc(F)cc2)Oc2ccc(NC(=O)CCC(F)(F)F)cc2C1=O | 9.27%
COc1cc(OC)cc(-c2sc3ccc(OC)cc3c2-c2ccc3cc[nH]c3c2)c1 | 18.3%
CC(=O)c1ccc(NC(=O)Nc2ccc([N+](=O)[O-])cc2C)cc1 | 26%
Cc1cc(C)c(C#N)c(SCc2ccccc2C(=O)O)n1 | 27.5%
CC1CCCN(C(=O)CN2C(=O)c3ccccc3S2(=O)=O)C1 (stereo unspecified) | 1.18%
CCOCN(C(=O)Cn1c(C(C)O)nc2ccccc21)c1c(C)cccc1CC (stereo unspecified) | 24%
Cc1n[nH]c(=O)c2c(NC(=O)CSc3cc(Cl)ccc3Cl)oc(C)c12 | 15.7%
O=C(CNC(=O)c1ccccc1)Oc1ccc([N+](=O)[O-])cc1 | 19.6%
CC(=O)Oc1cccc(C(=O)Nc2ccccc2NC(=O)c2cccc(OC(C)=O)c2)c1 | 6.54%

Structure (SMILES) | inhibition
CN(C(=O)c1cccc(NC(=O)C2CCN(C(=O)OC(C)(C)C)CC2)c1)C1CCC1 | 5.08%
CC(=O)N1Cc2ccccc2CC1C(=O)O (stereo unspecified) | 2.65%
Cc1ccc(C(=O)N2CCCC(c3ccccc3)=N2)cc1 | 64.4% (active)
Cc1ccc(NS(=O)(=O)c2c(C)[nH]c(C)c2C(=O)N2CCCCC2)c(C)c1 | 21.7%
CN(C)C(=O)CCc1ccc2c3c([nH]c2c1)[C@]1(C)[C@@H](C(=O)N2CCCCC2)C[C@H](CC(=O)NCCC2=CCCCC2)C(=O)N1CC3 | 10.5%
O=C(C1CC1)N1N=C2CCCCC2C1(O)C(F)(F)F (stereo unspecified) | 5.9%
O=C1C(=O)N(CCN2CCOCC2)C(c2cccc(Cl)c2)/C1=C(/O)c1ccc2c(c1)OCO2 (stereo unspecified) | 13.6%
Cc1ccc(S(=O)(=O)N/N=C\c2cc3c(cc2[N+](=O)[O-])OCO3)cc1 | 29.4%
Cn1cnnc1Sc1ccc(S(C)(=O)=O)cc1[N+](=O)[O-] | 95.8% (active)
CC(=O)c1ccc(NC(=O)C2CCCN2S(=O)(=O)c2cccs2)cc1 (stereo unspecified) | 12%
CCN(C[C@H]1N[C@@](Cc2ccccc2)(C(=O)OC)[C@H]2C(=O)N(Cc3ccccc3)C(=O)[C@@H]12)C(=O)c1ccc(C)cc1 | 1.44%
Fc1ccc(Nc2nnns2)cc1 | 11.1%
Cc1cc(=O)oc(C)c1C(=O)NCc1ccc(F)cc1 | 19.4%
Fc1ccccc1-c1cc2cc3c(cc2cn1)OCO3 | 66% (active)
COc1cccc(NC(=O)CN(C)C(=O)c2ccccc2CCc2ccccc2)c1 | 67.5% (active)
CN(C(=O)COC(=O)Cc1ccccc1[N+](=O)[O-])C1CCS(=O)(=O)C1 (stereo unspecified) | 3.39%
COCCCNC(=S)NC(=O)c1ccccc1 | 6.25%
O=C(N[C@H]1C/C=C\C(c2ccc(F)cc2)N(Cc2ccccc2)C(=O)C1)OCC1c2ccccc2-c2ccccc21 (stereo partly specified) | 14.6%
O=C(Nc1ccc2sc3ccccc3c(=O)c2c1)c1ccccc1Cl | 86.1% (active)
COCCCNC(=O)CC1C[C@H](C(=O)N2CCCCC2)[C@@]2(CCc3ccccc3)c3[nH]c4ccccc4c3CCN2C1=O (stereo partly specified) | 2.77%
